The full list was thinned out, with hits kept by preference.
RMI FANCM FP = disruptors of RMI1/RMI2 association with MM2 peptide – biochemical, fluorescence polarization, human, primary screen | RMI core complex (RMI1/RMI2) binding to FANCM MM2 peptide, human | RMI core complex with F-MM2 peptide; stronger effect = lower value | FP signal (polarization) at 33 µM | 70,000 tested, 0.58% active; in the data active = FP signal below about 40
Hits are given with their value; 0 = inactive; ! = a repeat was not active.

SMILES	RMI FANCM FP
Cn1c(=O)c2c(nc(N3CCC(Cc4ccccc4)CC3)n2CCSc2nc3ccccc3s2)n(C)c1=O	0
Cc1cc(=O)[nH]c(-n2nc(C)c(CCC(=O)Nc3cccc(C(F)(F)F)c3)c2C)n1	0
O=C(Nc1cccc(C(F)(F)F)c1)c1ccc([N+](=O)[O-])o1	0
O=C(NCc1cccs1)C(=O)Nc1ccc(Cl)c(N2CCCS2(=O)=O)c1	0
Cc1cc(C(=O)Nc2nnc(-c3ccno3)o2)n(C)n1	0
COc1ccc(Cl)cc1NC(=O)/C=C/c1ccccc1O	0
CC(C)C(=O)Nc1ccc(SCC(=O)Nc2ccc(F)c(Cl)c2)nn1	0
NC[C@@H]1O[C@H](O[C@H]2[C@@H](O)[C@H](O[C@@H]3[C@@H](O)[C@H](N)C[C@H](N)[C@H]3OC3O[C@H](CO)[C@@H](O)[C@H](O)[C@H]3N)O[C@@H]2CO)[C@H](N)[C@@H](O)[C@@H]1O (some centres undefined)	4
COc1cc(C(=O)NC2C=CS(=O)(=O)C2)cc(OC)c1OC (centres undefined)	0
Cn1c(=O)c2c(O)c(C=Nc3cccc(Cl)c3Cl)c(=O)n(C)c2n(C)c1=O	0
O=S(=O)(N=C(Nc1ccc2ccccc2c1)c1ccccc1)c1ccc(Cl)cc1	0
COCCN1CCCc2ccc(NS(=O)(=O)Cc3ccc(Cl)cc3)cc21	-27
O=C(CNC(=O)c1ccco1)N/N=C\c1c[nH]c2ccccc12	0
CC(C)(C)[C@]1(O)CCN2C[C@H]3c4ccccc4CCc4cccc(c43)[C@@H]2C1	43!
O=C(CSCCS(=O)(=O)c1ccc(Cl)cc1)Nc1ccccc1Cl	0
COc1ccc(-c2ccc(=O)n(CCCNC(=O)Nc3ccc(F)cc3)n2)cc1	0
COc1ccc(-c2nn(-c3ccccc3)cc2/C=C2\SC(=O)NC2=S)cc1	27
Cc1ccc(-c2nc(N=CNOC(=O)c3ccc([N+](=O)[O-])cc3)sc2C)cc1Cl	0
Cc1cc(C)c(NC(=O)C(=O)NCCc2ccc(N3CCCC3)cc2)c(C)c1	0
O=C(NCCC1=CCCCC1)C(=O)NCCC(c1ccccc1)c1ccccc1	0
CCC(=O)Nc1nc2cc3c(cc2s1)OCCO3	0
O=C(Oc1ccc(NS(=O)(=O)c2ccc3ccccc3c2)cc1Cl)c1ccccc1	29
COc1cc(NS(=O)(=O)c2ccc3ccccc3c2)ccc1N1CCCCC1=O	0
NC[C@@H]1O[C@H](O[C@@H]2[C@@H](CO)OC(O[C@@H]3[C@@H](O)[C@H](N)C[C@H](N)[C@H]3O[C@H]3O[C@H](CO)[C@@H](O)[C@H](O)[C@H]3N)[C@@H]2O)[C@H](N)[C@@H](O)[C@@H]1O (some centres undefined)	0
CC(=O)c1ccc(NC(=O)CS(=O)(=O)c2cn(CC(=O)N3CCCC3)c3ccccc23)cc1	0
SMILES	RMI FANCM FP
Cc1cc(=O)oc2cc(O)ccc12	0
O=C(Cc1cc(=O)[nH]c(SCc2cccc(Cl)c2)n1)NC1CC1	0
CSc1nc(N)nc(N2CCOCC2)n1	0
O=C1c2c(O)ccc([N+](=O)[O-])c2C(=O)c2c(O)ccc([N+](=O)[O-])c21	-25
CCOC(=O)N1CCN(S(=O)(=O)c2ccc(C(=O)N(CCN(C)C)c3nc4c(OC)ccc(C)c4s3)cc2)CC1	0
COc1ccc(OC)c(Nc2nc(CC(=O)N3CCC(C(N)=O)CC3)cs2)c1	0
CCc1nnc(NC(=O)CCN2C(=O)/C(=C\c3ccco3)SC2=S)s1	0
O=C(NCCn1nc(-c2ccco2)ccc1=O)c1ccc(S(=O)(=O)N2CCCC2)cc1	0
N=C(N)Sc1cnc2ccccc2n1	37
COC(=O)c1ccc(Cl)cc1NS(=O)(=O)c1ccc(Cl)cc1	0
Cc1cc(SCC(N)=O)nc2ccccc12	0
COCCN1CCCc2ccc(NS(=O)(=O)c3cc(C)c(C)cc3OC)cc21	0
CC(C)(C)c1csc(N/N=C\c2ccc3c(c2)OCO3)n1	0
Cc1ccccc1Cn1nnc2c(=O)n(Cc3nc(-c4ccccc4Cl)no3)cnc21	0
COc1ccc(CCS(=O)(=O)NCC2CCN(Cc3ccccc3)CC2)cc1	0
